# Screens from PubChem.
# L3MBTL1 block: blocks human L3MBTL1; Potency, µM (doses to about 57.1 µM), without a hit: at the top dose activity, negative = inhibition, hits mostly inhibitors; 230,000 tested, 0.66% active; AlphaScreen L3MBTL1–H3K9me1 peptide binding; Q9Y468; note: nearly all actives have a fitted effect of over 60% in size
#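 AlphaScreen proximity signal between nickel-chelate acceptor and streptavidin donor beads (final 10 ug/mL) reports binding of 50 nM L3MBTL1 to 75 nM biotin-H3 K9me1 peptide; complex incubated with compounds 30 min at room temperature; cefsulodin titration as control.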
# BLM inh: blocks DNA unwinding by human BLM helicase; P54132; recombinant BLM DNA unwinding, fluorescence dequenching; Potency, µM (titrated, usually from 56.1 µM), inactives show at the top dose activity change, negative = inhibition, hits mostly inhibitors; 350,000 tested, 0.2% active;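 note: plate controls were vehicle for no effect and no enzyme for full effect; nearly all actives have a fitted effect of over 35% in size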
# WRN helicase inh: blocks human WRN helicase. WRN helicase unwinding, fluorescent forked duplex, kinetic. Q14191. AID 651768. 360,000 tested, 0.46% active. Potency, µM (series often up to 114 µM), inactives show at the top dose activity change, negative = inhibition, actives largely listed as inhibitors; note: nearly all actives have a fitted effect of over 55% in size
# Target sequence (Q14191 whole entry, looked up): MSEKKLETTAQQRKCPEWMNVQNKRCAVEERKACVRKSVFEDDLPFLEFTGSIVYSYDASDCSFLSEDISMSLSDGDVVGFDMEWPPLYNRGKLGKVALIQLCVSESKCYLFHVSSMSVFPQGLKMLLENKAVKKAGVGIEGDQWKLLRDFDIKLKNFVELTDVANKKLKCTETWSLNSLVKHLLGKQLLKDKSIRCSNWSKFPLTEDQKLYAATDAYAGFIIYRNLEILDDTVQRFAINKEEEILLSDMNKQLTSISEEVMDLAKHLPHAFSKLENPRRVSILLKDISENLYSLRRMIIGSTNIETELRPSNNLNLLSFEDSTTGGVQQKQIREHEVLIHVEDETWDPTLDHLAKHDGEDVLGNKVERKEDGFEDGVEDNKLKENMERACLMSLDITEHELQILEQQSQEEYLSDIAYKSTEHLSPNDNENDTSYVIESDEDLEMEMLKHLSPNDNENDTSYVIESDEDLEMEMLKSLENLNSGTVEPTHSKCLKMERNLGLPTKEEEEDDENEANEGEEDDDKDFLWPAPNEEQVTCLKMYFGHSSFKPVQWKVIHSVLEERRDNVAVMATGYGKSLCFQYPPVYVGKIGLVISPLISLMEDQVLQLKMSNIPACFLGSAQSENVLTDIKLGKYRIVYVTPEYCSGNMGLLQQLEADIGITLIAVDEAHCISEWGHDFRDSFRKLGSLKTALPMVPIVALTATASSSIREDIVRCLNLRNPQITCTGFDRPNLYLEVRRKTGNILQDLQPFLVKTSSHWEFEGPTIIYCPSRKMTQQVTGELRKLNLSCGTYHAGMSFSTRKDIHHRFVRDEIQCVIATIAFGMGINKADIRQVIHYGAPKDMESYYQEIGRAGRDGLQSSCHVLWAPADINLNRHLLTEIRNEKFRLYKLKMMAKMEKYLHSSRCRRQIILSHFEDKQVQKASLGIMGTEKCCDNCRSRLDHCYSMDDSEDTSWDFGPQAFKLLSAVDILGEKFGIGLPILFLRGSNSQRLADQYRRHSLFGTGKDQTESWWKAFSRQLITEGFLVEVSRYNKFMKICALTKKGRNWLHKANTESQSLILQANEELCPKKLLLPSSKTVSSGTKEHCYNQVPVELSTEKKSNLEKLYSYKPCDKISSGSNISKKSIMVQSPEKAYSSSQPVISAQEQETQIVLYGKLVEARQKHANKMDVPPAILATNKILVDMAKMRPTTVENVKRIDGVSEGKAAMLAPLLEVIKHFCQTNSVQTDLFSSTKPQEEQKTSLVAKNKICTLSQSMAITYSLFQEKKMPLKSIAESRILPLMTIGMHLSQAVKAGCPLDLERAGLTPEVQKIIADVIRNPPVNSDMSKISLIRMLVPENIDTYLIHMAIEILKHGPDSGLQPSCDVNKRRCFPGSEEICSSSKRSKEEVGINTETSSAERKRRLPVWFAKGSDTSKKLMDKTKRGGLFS
#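 Enzyme (20 nM final) and test compound sit together 15 min at room temperature before substrate addition. Substrate is a single-forked duplex oligonucleotide (100 nM) labelled with fluorophore and quencher, with 2 mM ATP; helicase unwinding raises red fluorescence, read kinetically.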
# RECQ1 inh: inhibitors of human RECQ1 DNA helicase; Potency, µM (highest dose often 57.3 µM), inactives show top-dose activity, negative = inhibition, actives largely listed as inhibitors; 240,000 tested, 0.54% active; RECQ1 DNA unwinding, red fluorescence kinetic read; AID 2549; P46063;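 note: plate controls were vehicle for no effect and no enzyme for full effect; nearly all actives have a fitted effect of over 30% in size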
#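 RECQ1T1 50 nM; forked duplex (20 bp + 30-nt ss tails) 200 nM, ATP 2 mM final; pH 8.0, 2 mM MgCl2, 2.5 ug/ml poly(dI-dC); 15 min compound preincubation; discontinuous kinetic read over 2 h at RT.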
# APEX1 inh: APE1 (human) endonuclease inhibition | 350,000 tested, 0.35% active | Potency, µM (series often up to 65.8 µM), for inactives: top-dose activity change, negative = inhibition, hits mostly inhibitors | P27695 | recombinant APE1, TAMRA/BHQ-2 abasic DNA cleavage fluorescence;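 note: plate controls were vehicle for no effect and reference inhibitor for full effect; nearly all actives have a fitted effect of over 55% in size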
#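 Readout is kinetic fluorescence (ex 525, em 598 nm) from cleavage of 50 nM TAMRA/BHQ-2 THF abasic duplex by 0.75 nM APE1, compound added 15 min beforehand at RT.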
# FEN1 inh: inhibitors of human flap endonuclease 1; P39748; Recombinant FEN1 flap cleavage, fluorescence, 15 min; Potency, µM (titrated, usually from 114 µM), inactives show top-dose activity change, negative = inhibition, most hits filed as inhibitors; 390,000 tested, 0.35% active; AID 588795; note: nearly all actives have a fitted effect of over 65% in size
#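 Recombinant FEN1 (10 nM) was preincubated with pin-transferred compounds for 15 min at room temperature, then flap DNA substrate (50 nM final) was added. Plates were read at 0 and 15 min, and normalized concentration–response data were fitted to a four-parameter Hill equation.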
# Numbers without * were called inactive; i = inactive; ? = inconclusive; . = not tested or not shown; ! = not confirmed by another sample; [ ] = remark or other dose. Rows were chosen to be rich in hits. Some 1% of all compounds tested hit in one or more screens of this group. Calls come from the whole dose curve; as a rule, active = well fitted curve in the direction sought with a large enough effect; inconclusive = small, poorly fitted or top-dose-only effect, or another doubt; inactive = no such curve, though single readings can be large; an effect the other way counts as inactive or inconclusive. Unless noted, % is set by controls: 0 for no effect and ±100 for the full control effect; potency is the fitted concentration of half-maximal effect.
SMILES,L3MBTL1 block,BLM inh,WRN helicase inh,RECQ1 inh,APEX1 inh,FEN1 inh
CCCCN(CCCC)c1ccc(C=Nc2ccc(/C=C/c3ccnc4ccccc34)cc2)cc1C,.,.,.,.,.,-7%
O=C(CSc1nnc(CNC(=O)c2ccccc2)o1)NCc1ccco1,.,-5%,-6%,.,-30%,17%
COc1ccc(CC(=O)NO)cc1OC,.,.,.,.,.,18%
O=C(Nc1ccc(C2=NCCN2)cc1)c1ccc(C(=O)Nc2ccc(C3=NCCN3)cc2)c(Cl)c1,-20%,257%,?,57%,-6%,50µM*
COc1cccc2c1C(=O)C=C(C)C2=O,-6%,-13%,10%[11.6 µM],7%,-2%,6%
CCOC(=O)C1CCCN(C(=O)c2ccc3nc(-c4cccc(OC)c4)oc3c2)C1 (stereo not given),.,-2%,0%,.,6%,-17%
Cc1ccc(-n2ccnc(NCCc3ccc(S(N)(=O)=O)cc3)c2=O)cc1C,.,-4%,.,.,.,21%
CN(C)CCOc1nc(-c2ccccc2)nc2c1oc1ccccc12,-2%,156%,12%[57.1 µM],5%,-11%,50µM*
Cc1ccc(S(=O)(=O)/N=C2\C=C(Nc3cccc(C(=O)O)c3)C(=O)c3ccccc32)c(C)c1,.,25µM*,?,.,53%,71µM*
O=C(Cn1nc(Cc2cccnc2)c2ccccc2c1=O)Nc1cccc(C(F)(F)F)c1,.,-7%,.,.,.,89µM*
N#C/C(=C\c1cccn1S(=O)(=O)c1cccc(C#N)c1)S(=O)(=O)c1ccc(F)cc1,.,.,-8%,.,.,.
CCCSc1nc(C)c(-c2csc(C(C#N)=C3CCCC3)n2)cc1C#N,?,-6%,?,7.9µM*,?,-18%
NC(=O)[C@H]1CC2(CC(c3cccc(NC(=O)[C@H]4CCC(=O)N4)c3)=NO2)CN1C(=O)c1ccccc1 (stereo not given in full),.,-7%,-7%[11.6 µM],i,?,79µM*
N#CCCn1c(=O)cnc2cnc(N3CCNCC3)nc21,.,1%,.,-8%,4%,.
COCCCN1C(=O)C(CC(=O)NCCc2ccccn2)CC(C(=O)N2CCCCCC2)=C1C (stereo not given),.,.,4%,.,.,.
O=C1C=C(N2CCOCC2)c2ccccc2C1=O,-7%[2.29 µM],8.9µM*,-19%,.,14%,-18%
CC(C)CN(C[C@@H](O)[C@H](Cc1ccccc1)NC(=O)O[C@@H]1CCOC1)S(=O)(=O)c1ccc(N)cc1,.,.,.,.,-2%,.
C#CCOCCOCCOCCNc1nc(N2CCN(C(=O)[C@H](Cc3ccc(O)cc3)n3cc(CCO)nn3)CC2)nc(N2CCN(C(=O)[C@H](Cc3ccc(O)cc3)n3cc(CCO)nn3)CC2)n1,1%,-16%,.,32µM*,-9%,.
Cc1ccc(C)c(CSc2c(C(C)C)cnc3c2c(=O)n(C)c(=O)n3C)c1,.,-8%,.,.,.,2%
CC1CCC/C(=C(\C#N)c2nc(-c3cc4ccccc4oc3=O)cs2)C1 (stereo not given),9%,0%,-3%,2%,8%,3%
Oc1cc(Nc2ccccc2)cc2cccnc12,-10%,.,.,.,2%,0%
COc1cc2c(NC3CCN(C)CC3)nc(N3CCCN(C)CC3)nc2cc1OCC1CCCNC1 (stereo not given),.,.,.,.,.,20µM*
c1cnc2c(c1)ccc1cccnc12,3.2µM*,17%,-6%,-5%,-1%,?
CCOc1ccc2nc(N3CCN(C(=O)CS(=O)(=O)c4ccc(F)cc4)CC3)sc2c1,.,-4%,.,.,.,9%
COc1cc2nc(N3CCCN(C)CC3)nc(NC3CCNCC3)c2cc1OC,.,.,.,.,.,25µM*
SMILES,L3MBTL1 block,BLM inh,WRN helicase inh,RECQ1 inh,APEX1 inh,FEN1 inh
Nc1nc2ccccc2n1S(=O)(=O)c1ccc(Cl)cc1,.,.,-4%,.,.,.
Cc1ccc(N2CCOCC2)c2c1C(=O)c1ccccc1C2=O,14µM*,-28%,-12%,3%,-6%,?
Cc1nc2ccc(N)cc2c(=O)n1Cc1ccc(Cl)cc1,.,-1%,-17%,-4%,4%,2%
COc1ccc(C2C=C3CN(C(=O)OC(C)(C)C)S(=O)(=O)C3CC2OC(=O)c2cccc(C)c2)cc1 (stereo not given),.,-8%,.,-9%,-4%,4%
O=C(CCCCCCCC(=O)NNC(=O)Nc1ccccc1)NNC(=O)Nc1ccccc1,-10%,28µM*,-34%,-2%,5%,9%
CC(C=CC(O)=C1C(=O)CNC1=O)=C[C@@H](C)C1OC2(C)OC(C(=O)C3O[C@@]32C)C1C (stereo not given in full),.,.,0%,.,.,.
COc1cc(CCC(O)CC(=O)CCc2ccccc2)ccc1O (stereo not given),-3%,-15%,0%[11.6 µM],-10%,14µM*,-13%
CCOc1cc(/C=C2\SC(=O)N(CC(=O)Nc3ccccc3F)C2=O)cc([N+](=O)[O-])c1O,-16%,-3%,-7%[57.1 µM],-14%,6%,50µM*
CC(C)CC1=NN2C(=N)/C(=C\c3coc4ccccc4c3=O)C(=O)N=C2S1,.,-8%,?,?,21%,32µM*
O=C(C#Cc1ccccc1)c1ccc([N+](=O)[O-])cc1,.,-11%,32µM*,-6%,1%,-3%
Cc1cc(-c2ccc(N=Nc3ccc4c(S(=O)(=O)O)cc(S(=O)(=O)O)c(N)c4c3O)c(C)c2)ccc1N=Nc1ccc2c(S(=O)(=O)O)cc(S(=O)(=O)O)c(N)c2c1O,.,11µM*!,.,8.9µM*,2.5µM*,.
CCc1ccc(S(=O)(=O)/N=C2\C=C(Nc3ccc(C(=O)O)cc3)C(=O)c3ccccc32)cc1,.,25µM*,-18%[11.6 µM],.,-15%,-31%
CCOc1cccc(CNc2ccc(O)cc2)c1OCc1ccccc1Cl,40µM*,?,?,i,1%,?
